From PubChem BioAssay (NCI)
Compounds without any hit were thinned out: in the full panel of roughly 79,000, 15% have a hit. Values without a mark were called inactive. Active and inactive are the calls of the source. No stated cut-off is given here; in the data, active means growth inhibition above about 70%; inactive means the rest. Where a SMILES comes first, the peptide text is derived from it. [ ]: non-standard residue; d: D form. The star is where a group is joined. Phe(2-OMe) = COc1ccccc1C[CH](N)C(=O)O; Cbz = O=C(OCc1ccccc1)*; OBn = c1ccc(CO*)cc1

Experiments:
[1] = NCI Yeast Anticancer Drug Screen. Data for the rad50 strain (AID 155);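 further: 0% = growth of vehicle-only cultures of the same strain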; conditions: S. cerevisiae rad50 strain growth inhibition, stronger effect = higher value
In short: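 Growth of the mutant yeast was measured after compound exposure and referenced to vehicle-treated cultures.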

[2] = NCI Yeast Anticancer Drug Screen. Data for the mec2-1 strain (AID 157); conditions: S. cerevisiae mec2-1 strain, stronger effect = higher value
In short: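 Test agents were screened against the mec2-1 yeast strain, with defined DNA repair or cell cycle alteration. Growth was scored as inhibition against vehicle-only controls.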

[3] = NCI Yeast Anticancer Drug Screen. Data for the sgs1 mgt1 strain (AID 161);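 further: 0% = growth of cultures given vehicle only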; conditions: S. cerevisiae sgs1 mgt1 strain, stronger effect = higher value
In short: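 Test agents were incubated with a DNA-repair-mutant yeast strain. Growth was then read and compared against vehicle-treated controls.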

[4] = NCI Yeast Anticancer Drug Screen. Data for the cln2 rad14 strain (AID 165);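 further: 0% = growth equal to vehicle treated cultures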; conditions: S. cerevisiae cln2 rad14 strain, stronger effect = higher value
In short: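 Growth of compound-exposed yeast (cln2 rad14 genotype) measured and expressed as inhibition relative to vehicle.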

[5] = NCI Yeast Anticancer Drug Screen. Data for the bub3 strain (AID 167); conditions: S. cerevisiae bub3 mutant strain, stronger effect = higher value
In short: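 Whole-cell yeast assay. The mutant strain was incubated with compounds, and growth inhibition was determined by comparison with vehicle-treated cells.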

[6] = NCI Yeast Anticancer Drug Screen. Data for the mlh1 rad18 strain (AID 175); conditions: S. cerevisiae mlh1 rad18 strain growth inhibition, stronger effect = higher value
In short: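 In this whole-cell yeast screen, a strain with altered DNA damage repair is challenged with compound, and its growth is measured against matched vehicle-treated controls.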

[7] = at 5.0 µM (retest, dose inferred, filed as 0.5)
[8] = at 50.0 µM (retest, dose inferred, filed as 5.0)

Row | Compound | growth inhibition [1, 7] | growth inhibition [1, 8] | growth inhibition ([1]; at 50.0 µM) | growth inhibition [2, 7] | growth inhibition [2, 8] | growth inhibition ([2]; at 50.0 µM) | growth inhibition [3, 7] | growth inhibition [3, 8] | growth inhibition ([3]; at 50.0 µM) | growth inhibition [4, 7] | growth inhibition [4, 8] | growth inhibition ([4]; at 50.0 µM) | growth inhibition [5, 7] | growth inhibition [5, 8] | growth inhibition ([5]; at 50.0 µM) | growth inhibition [6, 7] | growth inhibition [6, 8] | growth inhibition ([6]; at 50.0 µM)
1 | CC(C)(C)C(=O)OCC(=O)c1ccc(-c2ccccc2)cc1 | -2% | -6% | 11% | -6% | -6% | -0.25% | -2% | -4% | 13.7% | -9% | -13% | -4.6% | 73% (active) | 86% (active) | 65% | -4% | -8% | 3.75%
2 | COc1ccc(C2C3CCCC(C3=O)C(c3ccc(OC)cc3)N2N=O)cc1 (configuration not stated) | 0% | 68% | 84% (active) | 11% | 64% | 86.9% (active) | -4% | 77% (active) | 59.5% | -6% | 71% (active) | 88.8% (active) | -2% | 72% (active) | 85.2% (active) | -3% | 77% (active) | 96.5% (active)
3 | Fc1ccc2nncc(SCc3ccccc3)c2c1 | 1% | 97% (active) | 97.9% (active) | 10% | 99% (active) | 97.2% (active) | 11% | 98% (active) | 93.2% (active) | 3% | 95% (active) | 91.5% (active) | 2% | 97% (active) | 97% (active) | -2% | 98% (active) | 95.5% (active)
4 | O=C(C(/C=N\C(=S)Nc1ccccc1Cl)=C(/O)c1ccccc1)c1ccccc1 | 86% (active) | 99% (active) | 99.4% (active) | 81% (active) | 100% (active) | 99% (active) | 55% | 99% (active) | 99.3% (active) | 95% (active) | 99% (active) | 98.4% (active) | 99% (active) | 99% (active) | 99.3% (active) | 90% (active) | 99% (active) | 99.1% (active)
5 | CC(C)(C)c1ccc(O)c(O)c1 | 2% | 56% | 63.4% | 10% | 51% | 61.6% | 11% | 54% | 79.8% (active) | -1% | 16% | -8.95% | -3% | 23% | 37.6% | 10% | 75% (active) | 81.2% (active)
6 | COC1=CC23C=CC1[C@@H](c1ccccc1)C2=C(C)C(=O)N3C(=O)NC1CCCCC1 (some centres not stated) | 21% | 21% | 71.1% (active) | -4% | -4% | 68.2% | 1% | 1% | 63.8% | 5% | 5% | 29.8% | -8% | -8% | 65% | -4% | -4% | 50.6%
7 | CN(C)/N=C1\CC(c2ccccc2)C(C#N)(C#N)C1(C#N)C#N (configuration not stated) | 41% | 99% (active) | 89.3% (active) | 51% | 100% (active) | 89% (active) | 42% | 100% (active) | 88.5% (active) | 39% | 99% (active) | 88.5% (active) | 56% | 100% (active) | 89.6% (active) | 51% | 99% (active) | 91.5% (active)
8 | O=C(O)c1ccccc1C(=O)c1ccc2c(c1)Cc1ccccc1-2 | -5% | 9% | 68.6% | -3% | 4% | 41.3% | -4% | 7% | 44.9% | -28% | 31% | 74.8% (active) | 4% | 5% | 42.8% | 3% | 26% | 76% (active)
9 | Nc1ncnc2c1ncn2C1OCC(OCc2ccccc2)C(OCc2ccccc2)C1OCc1ccccc1 (configuration not stated) | 9% | 99% (active) | 98.3% (active) | -25% | 100% (active) | 96% (active) | 13% | 98% (active) | 99.2% (active) | 6% | 98% (active) | 96.8% (active) | 13% | 99% (active) | 97.5% (active) | -4% | 99% (active) | 98.1% (active)
10 | COC(=O)C(Cc1ccccc1OC)NC(=O)C(CC(=O)OCc1ccccc1)NC(=O)OCc1ccccc1 (configuration not stated) (Cbz-Asp(OBn)-[Phe(2-OMe)]-OMe; configuration not given here) | -5% | 84% (active) | 51.5% | 0% | 37% | 58.2% | 1% | 92% (active) | 65.2% | 16% | 86% (active) | 80.5% (active) | -1% | 84% (active) | 87.8% (active) | 0% | 84% (active) | 54.8%
11 | C/C(=N\NC(N)=S)c1ccc(C2CCCCC2)cc1 | 73% (active) | 97% (active) | 97.2% (active) | 68% | 98% (active) | 95.7% (active) | 88% (active) | 99% (active) | 98.2% (active) | 61% | 97% (active) | 97% (active) | 60% | 97% (active) | 96.2% (active) | 83% (active) | 97% (active) | 94.5% (active)
12 | CCOC(=O)C(Br)C(Br)c1cccc(Cl)c1 (configuration not stated) | 53% | 99% (active) | 99.5% (active) | 64% | 99% (active) | 99.7% (active) | 84% (active) | 99% (active) | 99.8% (active) | 31% | 99% (active) | 99.4% (active) | 57% | 99% (active) | 99.8% (active) | 84% (active) | 99% (active) | 99.5% (active)
13 | N#C/C(=C\c1cc(Cl)cc(Cl)c1O)C(/C(C#N)=C/c1cc(Cl)cc(Cl)c1O)c1ccc2c(c1)OCO2 (configuration not stated) | 64% | 98% (active) | 90.8% (active) | 48% | 99% (active) | 93.5% (active) | 75% (active) | 100% (active) | 93.2% (active) | 44% | 97% (active) | 91.8% (active) | 74% (active) | 99% (active) | 92.1% (active) | 80% (active) | 99% (active) | 90.8% (active)
14 | CC(=O)C1CCCCC1/C=C/[N+](=O)[O-] (configuration not stated) | 23% | 93% (active) | 99.5% (active) | 16% | 74% (active) | 99.7% (active) | 25% | 93% (active) | 99.1% (active) | 6% | 27% | 99% (active) | 30% | 91% (active) | 99.5% (active) | 42% | 97% (active) | 99.2% (active)
15 | [N-]=[N+]=CC(=O)CCC(NC(=O)OCc1ccccc1)C(=O)OCc1ccccc1 (configuration not stated) | 96% (active) | 99% (active) | 91.2% (active) | 97% (active) | 100% (active) | 93.1% (active) | 96% (active) | 99% (active) | 90.5% (active) | 96% (active) | 99% (active) | 90.9% (active) | 97% (active) | 100% (active) | 89% (active) | 97% (active) | 98% (active) | 90.8% (active)
16 | CN1C(=O)CCC2[C@@H]3CC=C4C[C@@H](O)CC[C@]4(C)C3CC[C@@]21C (some centres not stated) | -3% | 27% | 16.4% | 0% | 11% | 0.3% | 1% | 59% | 69.8% | 10% | 13% | 28.8% | 22% | 66% | 57.7% | -7% | 16% | 70.8% (active)
17 | Cc1cc(N)c2cc(NC(=O)Nc3ccc4nc(C)cc(N)c4c3)ccc2n1 | 100% (active) | 100% (active) | 99% (active) | 100% (active) | 99% (active) | 99% (active) | 99% (active) | 67% | 99% (active) | 99% (active) | 100% (active) | 95.3% (active) | 99% (active) | 99% (active) | 98.7% (active) | 99% (active) | 99% (active) | 98.5% (active)
18 | CN(C)CCSCCN1c2ccccc2Sc2ccc(Cl)cc21 | -5% | 99% (active) | 57.5% | -2% | 99% (active) | 99.7% (active) | -16% | 99% (active) | 98.6% (active) | -8% | 99% (active) | 99% (active) | 4% | 99% (active) | 99.2% (active) | 5% | 99% (active) | 99.5% (active)
19 | CN1c2ccccc2C(c2ccccc2)c2ccc(Nc3ccccc3)cc21 (configuration not stated) | 94% (active) | 99% (active) | 97.7% (active) | 100% (active) | 100% (active) | 99.6% (active) | 98% (active) | 100% (active) | 99.5% (active) | 95% (active) | 99% (active) | 99.2% (active) | 96% (active) | 99% (active) | 99.3% (active) | 98% (active) | 99% (active) | 99.4% (active)
